# Inconclusive results are not listed. Where a call stands in place of a potency, no number is given. Values without a mark were called inactive. Activity calls are given as the source filed them. Unless noted, calls follow the shape of the dose curve; as a rule, active = well fitted curve in the direction sought with a large enough effect in the repeat runs; inconclusive = weak or mixed curves; inactive = no such curve, though single readings can be large; an effect the other way counts as inactive or inconclusive.
# What was measured:
# [1] = qHTS assay to identify small molecule agonists of the NFkB signaling pathway (AID 1159509; active = well fitted curve in the direction sought with a large enough effect in the signal ratio in the repeat runs, not every such curve was filed as active; the % refers to the signal ratio; also: series mostly up to about 61 µM)
# Procedure, shortened: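 After overnight attachment, reporter cells received test compounds, DMSO or positive controls and were incubated 5 hr at 37 C. FRET substrate was then added for 1.5 hr at room temperature before dual-emission fluorescence reading.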
# [2] = qHTS assay to identify small molecule agonists of the NFkB signaling pathway - cell viability counter screen (AID 1159515; calls by dose curve; also: series mostly up to about 61 µM; nearly all actives have a fitted effect of over 55% in size)
# Procedure, shortened: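 Using the same wells as the NFkB reporter read, ME-180 NFkB-bla cells given compounds for 5 hr were assessed for viability via CellTiter-Glo, with luminescence taken after a 30 min room-temperature incubation.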
# [3] = qHTS assay to identify small molecule agonists of the endoplasmic reticulum stress response signaling pathway (AID 1159516; active = well fitted activation curve with a large enough effect in the signal ratio in the repeat runs, not every such curve was filed as active; the % refers to the signal ratio)
# Procedure, shortened: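 An ESRE-bla HeLa cell assay: compounds were pin-transferred from DMSO onto overnight-plated cells and left 5 hr at 37 C. Substrate was then loaded for 2 hr at room temperature before reading fluorescence at 460 nm and 530 nm.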
# [4] = qHTS assay to identify small molecule agonists of the endoplasmic reticulum stress response signaling pathway - cell viability counter screen (AID 1159517; calls by dose curve;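 also: HeLa cells carrying an ER stress response element beta-lactamase reporter; series mostly up to about 61 µM; nearly all actives have a fitted effect of over 50% in size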)
# Procedure, shortened: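 Counter-screen wells were identical to the reporter wells. Cells were plated at 1,500 per well and dosed for 5 hr, then read for luminescence 30 min after CellTiter-Glo addition.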
# [5] = qHTS assay to identify small molecule antagonists of the retinoid-related orphan receptor gamma (ROR-gamma) signaling pathway - cell viability counter screen (AID 1159520); also: nearly all actives have a fitted effect of over 50% in size
# Procedure, shortened: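 Tet-on ROR gamma CHO cells were given compounds for 2 hr, then doxycycline hyclate at 1 uM final, and incubated 16 hr at 37 C. Viability was measured as ATP content by CellTiter-Glo luminescence.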
# [6] = qHTS assay to identify small molecule agonists of the AP-1 signaling pathway - cell viability counter screen (AID 1159525; calls by dose curve; also: nearly all actives have a fitted effect of over 55% in size)
# Procedure, shortened: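 AP-1-bla ME-180 cells in Opti-MEM with 0.5% dialyzed FBS, compound exposure 5 h at 37 C in 15-point titration. Viability read in the same wells as ATP content by CellTiter-Glo luminescence, normalised to tetra-n-octylammonium bromide and DMSO controls.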
# [7] = qHTS assay to identify small molecule agonists of the AP-1 signaling pathway (AID 1159526; calls by dose curve)
# [8] = qHTS assay to identify small molecule antagonists of the retinoid acid receptor (RAR) signaling pathway - cell viability counter screen (AID 1159551); also: nearly all actives have a fitted effect of over 35% in size
# Procedure, shortened: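 Retinol-stimulated (1 uM final) C3RL4 cells, compound 6 h, 37 C; readout CellTiter-Glo luminescence (ATP) after 30 min RT incubation.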
# [9] = qHTS assay to identify small molecule antagonists of the estrogen related receptor (ERR) signaling pathway - cell viability counter screen (AID 1224818);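 also: series mostly up to about 46 µM; viability measured after 17.5 h of compound exposure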
# Procedure, shortened: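 After a 6 h pre-incubation, ERR cells were dosed by pin tool with compounds, positive/negative controls or DMSO alone. Following 17.5 h at 37 C and 30 min with CellTiter-Fluor, fluorescence was recorded.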
# [10] = qHTS assay to identify small molecule antagonists of the estrogen related receptor (ERR) signaling pathway (AID 1224819; also: potency is read from the fitted curve at half-maximal effect; nearly all actives have a fitted effect of over 50% in size)
# Procedure, shortened: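 Luminescence readout (One-Glo, 30 min, RT) of ERR cell line after 18 h compound exposure at 37 C; cells seeded 2,000/well, pre-incubated 6 h, compounds pinned from DMSO stocks.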
# [11] = qHTS assay to identify small molecule agonists of the estrogen related receptor (ERR) signaling pathway (AID 1224820)
# Procedure, shortened: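 Quantitative HTS of the LOPAC library used NTP ERR reporter cells treated 18 h at 37 C. Signal is luminescence after One-Glo addition and a 30 min room-temperature incubation.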
# [12] = test system: estrogen-related receptor alpha (ERRalpha) with PGC-1alpha coactivator, human; test: qHTS assay to identify small molecule antagonists of the estrogen related receptor signaling pathway with the pleiotropic PPARgamma coactivator (PGC) (AID 1224821; calls by dose curve;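 also: series mostly up to about 46 µM; lower luminescence signal means antagonism of PGC/ERR signalling; nearly all actives have a fitted effect of over 50% in size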)
# Procedure, shortened: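 Quantitative HTS for antagonism: PGC/ERR cells received compounds after 6 h attachment and were incubated 18 h at 37 C, with luminescence (One-Glo) as the endpoint.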
# [13] = qHTS assay to identify small molecule agonists of the estrogen related receptor signaling pathway with the pleiotropic PPARgamma coactivator (PGC) (AID 1224823)
# Procedure, shortened: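 Cell-based luciferase assay in the NTP-supplied PGC/ERR line, 2,000 cells/well; 18 h compound exposure at 37 C, luminescence after One-Glo.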
# [14] = qHTS assay to identify small molecule antagonists of the retinoic acid receptor (RAR) signaling pathway (AID 1159552; also: nearly all actives have a fitted effect of over 50% in size)
# Procedure, shortened: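 C3RL4 RARE-luc cells, overnight plating; retinol 1 uM final added right after compound; 6 hr 37 C; luciferase read at 30 min RT.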
# [15] = qHTS assay to identify small molecule agonists of the retinoic acid receptor (RAR) signaling pathway (AID 1159553)
# Procedure, shortened: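 Reporter readout comes from luciferase under RARE control in C3RL4 cells; compound exposure lasts 6 hr at 37 C in 5% CO2, and luminescence is recorded following a 30 min room-temperature incubation with reagent.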
# [16] = qHTS assay to identify small molecule antagonists of the vitamin D receptor (VDR) signaling pathway - cell viability counter screen (AID 743225); also: nearly all actives have a fitted effect of over 50% in size
# Procedure, shortened: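 Parallel cytotoxicity test: VDR-UAS-bla HEK 293T, 3 nM (final) 1-alpha,25-dihydroxyvitamin D3 with test compound, 16 h, 37C. Endpoint is CellTiter-Glo luminescence in the same wells.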
# [17] = qHTS assay to identify small molecule agonists of the RXR signaling pathway - cell viability counter screen (AID 1159529); also: nearly all actives have a fitted effect of over 50% in size; also: potency is read from the fitted curve at half-maximal effect
# Procedure, shortened: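 In this parallel viability measure, GeneBLAzer RXR-alpha HEK 293T cells (2% charcoal-stripped FBS) were given a 5 hr preincubation, treated with compounds 16 hr at 37 C, and read by CellTiter-Glo luminescence.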
Compound,outcome [1],outcome [2],outcome [3],outcome [4],Potency [5],outcome [6],outcome [7],Potency [8],outcome [9],Potency [10],outcome [11],Potency [12],Potency [13],Potency [14],Potency [15],Potency [16],Potency [17]
COc1cc2c(cc1OC)-c1cc(=Nc3c(C)cc(C)cc3C)n(C)c(=O)n1CC2,inactive,inactive,inactive,inactive,inactive,inactive,inactive,inactive,inactive,17.4 µM (active),inactive,inactive,inactive,,,,
CCOC(=O)c1ccccc1C,inactive,inactive,inactive,inactive,inactive,inactive,inactive,inactive,,,,,,inactive,inactive,,
Cc1cnc(C)c(C)n1,inactive,inactive,inactive,inactive,inactive,inactive,inactive,inactive,,,,,,,inactive,inactive,
O=C(CCCCCCCCC#CI)Oc1ccccc1,inactive,inactive,inactive,inactive,inactive,inactive,inactive,inactive,,,,,,,inactive,inactive,inactive
CCn1cc(C(=O)O)c(=O)c2cc(F)c(N3CCNCC3)nc21,inactive,inactive,inactive,inactive,inactive,inactive,inactive,inactive,,,,,,,,inactive,inactive
O=C(CCCN1CCC(O)(c2ccc(Br)cc2)CC1)c1ccc(F)cc1,inactive,inactive,inactive,inactive,inactive,inactive,inactive,inactive,,,,,,,inactive,inactive,inactive
CC(=O)Nc1ccccc1C,inactive,inactive,inactive,inactive,inactive,inactive,inactive,inactive,,,,,,,,,
COC(OC)(C(=O)c1ccccc1)c1ccccc1,inactive,inactive,inactive,inactive,inactive,inactive,inactive,inactive,,,,,,,,inactive,inactive
Cc1cc(S(=O)(=O)O)ccc1N=Nc1c(O)ccc2ccccc12,inactive,inactive,inactive,inactive,inactive,inactive,inactive,,,,,,,inactive,inactive,inactive,inactive
CCOC(=O)[C@@H](C)Oc1ccc(Oc2nc3ccc(Cl)cc3o2)cc1,inactive,inactive,inactive,inactive,inactive,inactive,inactive,inactive,,,,,,inactive,,inactive,
CCOC(=O)N1CCC(n2c(=O)[nH]c3cc(Cl)ccc32)CC1,inactive,inactive,inactive,inactive,inactive,inactive,inactive,inactive,,,,,,inactive,inactive,,
CC(C)CCCCCOC(=O)CCCCC(=O)OCCCCCC(C)C,inactive,inactive,inactive,inactive,inactive,inactive,inactive,inactive,,,,,,,inactive,inactive,inactive
CC(=O)OCC(=O)[C@H]1CC[C@H]2[C@@H]3CCC4=CC(=O)CC[C@]4(C)[C@H]3CC[C@]12C,inactive,inactive,inactive,inactive,inactive,inactive,inactive,inactive,,,,,,,inactive,inactive,
Cc1ccc(/C=N/n2c(-c3ccccc3)csc2=S)cc1,inactive,inactive,inactive,inactive,inactive,inactive,inactive,inactive,,,,,,,inactive,inactive,inactive
CC(=O)OCC(=O)[C@@]12OC(C)(C)O[C@@H]1C[C@H]1[C@@H]3C[C@H](F)C4=CC(=O)C=C[C@]4(C)[C@@]3(F)[C@@H](O)C[C@@]12C,inactive,inactive,inactive,inactive,inactive,inactive,inactive,inactive,,,,,,,,,
O=C(N/N=C/c1ccc([N+](=O)[O-])o1)c1ccc(O)cc1,inactive,inactive,inactive,inactive,inactive,inactive,inactive,,,,,,,,inactive,inactive,
COc1ccc([C@@H]2Sc3ccccc3NC(=O)[C@@H]2O)cc1,inactive,inactive,inactive,inactive,inactive,inactive,inactive,inactive,,,,,,,,inactive,inactive
CCOC(=O)CC(=O)C(=O)OCC,inactive,inactive,inactive,inactive,inactive,inactive,inactive,inactive,,,,,,,inactive,,
Brc1cc(-c2ccc(Br)c(Br)c2Br)cc(Br)c1Br,inactive,inactive,inactive,inactive,inactive,inactive,inactive,inactive,,,,,,,inactive,inactive,10.8 µM (active)
Cc1ccc(S(=O)(=O)NC2CCCCC2)cc1,inactive,inactive,inactive,inactive,inactive,inactive,inactive,inactive,,,,,,,inactive,inactive,inactive
